Inconclusive results are not listed. A call without a number means that no potency is given here. Calls of active or inactive are those of the source. Unless noted, calls come from the whole dose curve.
How the values were obtained:
[1] = Nuclear factor erythroid 2-related factor 2/antioxidant responsive element (Nrf2/ARE) small molecule agonists: qHTS cell viability counter screen in human keratinocytes (AID 1919968; active = well fitted curve in the direction sought with a large enough effect in the repeat runs; an effect the other way counts as inactive or inconclusive; note: nearly all actives have a fitted effect of over 55% in size)
In short: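 Seed 1,500 KeratinoSens cells per well, then incubate 5 h at 37 C/5% CO2. Add compounds in DMSO and incubate 23 h. Add CellTiter-Fluor, wait 1 h and read fluorescence.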

[2] = Nuclear factor erythroid 2-related factor 2/antioxidant responsive element (Nrf2/ARE) small molecule agonists: luciferase reporter gene qHTS assay in human keratinocytes (AID 1919969); note: nearly all actives have a fitted effect of over 35% in size; note: potency is the fitted concentration of half-maximal effect
[3] = biological target: Gonadotropin-releasing hormone receptor (Homo sapiens) (UniProt P30968); assay: Human gonadotropin-releasing hormone receptor (GnRHR) small molecule agonists, calcium flux assay in GnRHR-HEK293 cells (AID 1920063); note: nearly all actives have a fitted effect of over 35% in size
Sequence of Gonadotropin-releasing hormone receptor (Homo sapiens) (P30968 whole entry, looked up): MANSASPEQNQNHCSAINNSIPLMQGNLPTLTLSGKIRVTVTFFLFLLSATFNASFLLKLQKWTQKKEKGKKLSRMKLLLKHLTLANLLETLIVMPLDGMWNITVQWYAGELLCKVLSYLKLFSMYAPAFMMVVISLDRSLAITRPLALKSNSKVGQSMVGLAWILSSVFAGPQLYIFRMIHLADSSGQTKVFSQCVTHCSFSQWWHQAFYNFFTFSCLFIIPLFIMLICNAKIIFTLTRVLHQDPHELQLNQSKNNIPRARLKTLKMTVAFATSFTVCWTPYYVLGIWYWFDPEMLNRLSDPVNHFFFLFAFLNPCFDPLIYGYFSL
In short: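 Cells: HEK293 stably expressing human GnRHR. Steps: overnight (18 h) culture, 1 h calcium dye loading at 37 C, compound addition, kinetic fluorescence read at 480/540 nm. Each compound tested at 15 concentrations in triplicate.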

[4] = biological target: KiSS-1 receptor (Homo sapiens) (UniProt Q969F8); assay: Human kisspeptin (KISS1R) small molecule agonists, calcium flux assay in KISS1R-HEK293 cells (AID 1920064; active = well fitted curve in the direction sought with a large enough effect in the repeat runs; an effect the other way counts as inactive or inconclusive)
Sequence of KiSS-1 receptor (Homo sapiens) (Q969F8 whole entry, looked up): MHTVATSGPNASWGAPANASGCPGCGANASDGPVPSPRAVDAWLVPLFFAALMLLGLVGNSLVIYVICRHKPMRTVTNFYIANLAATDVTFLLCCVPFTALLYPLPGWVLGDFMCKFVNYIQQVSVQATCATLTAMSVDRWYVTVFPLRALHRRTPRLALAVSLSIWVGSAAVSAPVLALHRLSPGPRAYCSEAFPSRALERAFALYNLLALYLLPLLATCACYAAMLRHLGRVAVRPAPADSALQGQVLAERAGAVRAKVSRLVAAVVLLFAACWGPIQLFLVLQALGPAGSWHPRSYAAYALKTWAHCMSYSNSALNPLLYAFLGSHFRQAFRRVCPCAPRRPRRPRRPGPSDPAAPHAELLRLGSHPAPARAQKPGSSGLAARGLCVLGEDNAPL
In short: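 Cells plated and incubated 18 h; dye added, 1 h at 37 C; compounds in DMSO pinned in; signal read at 480/540 nm every second for 3 min. Each compound tested at 15 concentrations in triplicate.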

[5] = G protein-coupled receptor (GPCR) small molecule agonists, calcium flux assay: HEK293 wild type cell line counter screen (AID 1920065)
In short: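 Counter-screen of the Tox21 10K library for non-specific calcium release: dye-loaded cells received compounds in DMSO and were monitored by kinetic fluorescence (480/540 nm, 3 min). Fifteen concentrations, run in triplicate.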

[6] = p53 small molecule agonists, cell-based qHTS assay with rat liver microsomes (AID 1963578)
In short: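 Read-out is beta-lactamase reporter fluorescence (LiveBLAzer, 2 h, room temperature, dark) in p53RE-bla cells treated 16 h at 37 C with compound, rat liver microsomes and NADPH, both 0.5 mg/mL final.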

[7] = p53 small molecule agonists, cell-based qHTS assay with human liver microsomes: qHTS cell viability counter screen (AID 1963579); note: nearly all actives have a fitted effect of over 45% in size
In short: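 Cells carrying the p53 response-element beta-lactamase reporter are treated for 16 h at 37 C with test compounds in the presence of human liver microsomes and NADPH (both 0.5 mg/mL final); ATP-based CellTiter-Glo luminescence then reports viability.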

[8] = p53 small molecule agonists, cell-based qHTS assay with rat liver microsomes: qHTS cell viability counter screen (AID 1963580); note: nearly all actives have a fitted effect of over 45% in size
In short: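 HCT-116 p53RE-bla, 4,000 cells/well, 5 h pre-incubation; cpd + rat liver microsomes 0.5 mg/mL + NADPH 0.5 mg/mL (final); 16 h, 37 C; CellTiter-Glo, 30 min RT; luminescence.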

[9] = p53 small molecule agonists, cell-based qHTS assay: qHTS cell viability counter screen (AID 1963581); note: nearly all actives have a fitted effect of over 45% in size
In short: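 Cells: HCT-116 with p53 response element-driven beta-lactamase. Treatment: 16 h, 37 C, compounds in DMSO. Read: CellTiter-Glo luminescence after 30 min RT.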

[10] = p53 small molecule agonists, cell-based qHTS assay (AID 1963582; active = well fitted activation curve with a large enough effect in the signal ratio in the repeat runs, not every such curve was filed as active; the % refers to the signal ratio)
In short: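 Quantitative HTS in p53RE-bla cells: after a 5 h settling period, compounds delivered in DMSO were left on cells for 16 h at 37 C, and reporter induction was measured as fluorescence following 2 h substrate loading.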

[11] = biological target: 5-hydroxytryptamine receptor 2A (Homo sapiens) (UniProt P28223); assay: 5-hydroxytryptamine receptor 2A (HTR2A) small molecule antagonists, cell-based qHTS assay (AID 1963586); note: nearly all actives have a fitted effect of over 45% in size
Sequence of 5-hydroxytryptamine receptor 2A (Homo sapiens) (P28223 whole entry, looked up): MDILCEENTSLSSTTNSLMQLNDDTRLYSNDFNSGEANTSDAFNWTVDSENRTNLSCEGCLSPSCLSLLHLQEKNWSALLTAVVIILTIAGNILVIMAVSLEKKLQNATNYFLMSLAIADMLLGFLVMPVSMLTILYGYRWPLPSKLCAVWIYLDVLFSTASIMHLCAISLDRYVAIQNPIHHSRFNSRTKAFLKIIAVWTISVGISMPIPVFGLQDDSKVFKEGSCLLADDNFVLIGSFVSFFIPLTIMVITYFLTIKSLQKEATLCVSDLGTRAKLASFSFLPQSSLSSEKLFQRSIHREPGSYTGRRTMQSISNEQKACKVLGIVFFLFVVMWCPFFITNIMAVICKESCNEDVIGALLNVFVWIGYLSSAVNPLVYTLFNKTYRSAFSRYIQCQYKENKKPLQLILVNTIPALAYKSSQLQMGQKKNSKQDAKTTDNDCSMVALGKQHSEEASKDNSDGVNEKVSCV
In short: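 Antagonist-mode intracellular calcium assay: DOI (4 nM) added after 5 min compound pre-incubation at room temperature to dye-loaded HTR2A-CHO cells. Fluorescence followed for 3 min, sampled every second.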

[12] = biological target: 5-hydroxytryptamine receptor 2A (Homo sapiens) (UniProt P28223); assay: 5-hydroxytryptamine receptor 2A (HTR2A) small molecule agonists, cell-based qHTS assay (AID 1963587); note: nearly all actives have a fitted effect of over 30% in size
In short: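 Kinetic calcium-flux fluorescence (2 min, 1 sec intervals) after compound addition in agonist mode. HTR2A-CHO cells were cultured 18 h, then dye-loaded 1 h at 37 C.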

[13] = biological target: Muscarinic acetylcholine receptor M1 (Homo sapiens) (UniProt P11229); assay: Cholinergic receptor muscarinic 1 (CHRM1) small molecule agonists, cell-based qHTS assay (AID 1963589); note: nearly all actives have a fitted effect of over 35% in size
Sequence of Muscarinic acetylcholine receptor M1 (Homo sapiens) (P11229 whole entry, looked up): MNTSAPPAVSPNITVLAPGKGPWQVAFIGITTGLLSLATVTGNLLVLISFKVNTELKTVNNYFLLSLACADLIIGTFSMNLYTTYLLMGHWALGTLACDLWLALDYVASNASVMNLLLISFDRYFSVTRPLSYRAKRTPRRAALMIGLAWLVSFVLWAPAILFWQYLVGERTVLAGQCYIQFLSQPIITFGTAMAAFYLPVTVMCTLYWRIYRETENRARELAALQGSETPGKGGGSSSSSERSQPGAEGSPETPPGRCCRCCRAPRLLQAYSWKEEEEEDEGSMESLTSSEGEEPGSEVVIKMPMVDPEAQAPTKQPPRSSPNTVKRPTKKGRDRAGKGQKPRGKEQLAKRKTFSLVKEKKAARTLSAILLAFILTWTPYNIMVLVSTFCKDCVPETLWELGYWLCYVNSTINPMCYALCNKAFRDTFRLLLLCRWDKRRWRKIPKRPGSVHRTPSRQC
In short: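 Agonist-mode qHTS in CHO cells stably carrying human muscarinic M1. Intracellular calcium is tracked by fluorescence every second after compound transfer; each compound runs at 15 concentrations in three independent runs.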

[14] = cAMP Responsive Elements (CRE) small molecule agonists, cell-based qHTS assay (AID 1963590)
In short: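 Agonist mode qHTS in CRE-bla HEK 293T cells: compounds dosed from DMSO for 3 h at 37 C/5% CO2, followed by LiveBLAzer B/G FRET substrate for 2 h at room temperature.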

[15] = cAMP Responsive Elements (CRE) small molecule antagonists, cell-based qHTS assay (AID 1963591; active = well fitted inhibition curve with a large enough effect in the signal ratio in the repeat runs, not every such curve was filed as active; the % refers to the signal ratio)
In short: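 Antagonist mode: test compounds are co-incubated with the adenylyl cyclase activator NKH477 (0.25 uM final) on CRE-bla HEK293T cells for 3 h at 37 °C, followed by LiveBLAzer substrate loading.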

[16] = biological target: D(2) dopamine receptor (Homo sapiens) (UniProt P14416); assay: Dopamine D2 receptor (DRD2) small molecule agonists, cell-based qHTS assay (AID 1963594); note: nearly all actives have a fitted effect of over 35% in size
Sequence of D(2) dopamine receptor (Homo sapiens) (P14416 whole entry, looked up): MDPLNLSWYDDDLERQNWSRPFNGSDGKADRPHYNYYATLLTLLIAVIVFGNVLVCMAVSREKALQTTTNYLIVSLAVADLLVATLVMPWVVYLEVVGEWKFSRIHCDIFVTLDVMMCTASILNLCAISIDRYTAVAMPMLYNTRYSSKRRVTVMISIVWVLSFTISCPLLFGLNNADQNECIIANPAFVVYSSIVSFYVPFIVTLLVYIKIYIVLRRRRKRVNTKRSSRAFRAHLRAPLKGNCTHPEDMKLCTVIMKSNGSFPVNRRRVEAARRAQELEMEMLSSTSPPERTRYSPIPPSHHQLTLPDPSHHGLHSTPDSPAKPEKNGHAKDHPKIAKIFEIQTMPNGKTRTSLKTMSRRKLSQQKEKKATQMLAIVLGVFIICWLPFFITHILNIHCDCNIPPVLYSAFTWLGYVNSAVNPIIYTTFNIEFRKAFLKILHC
In short: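 cAMP accumulation in DRD2-HEK293 cells measured by HTRF after 1 h detection; compounds added 10 min before NKH477 (200nM […]) forskolin-analogue stimulation, 30 min at room temperature, with Ro20-1724 present at 0.1 mM final.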

[17] = biological target: D(2) dopamine receptor (Homo sapiens) (UniProt P14416); assay: Dopamine D2 receptor (DRD2) small molecule antagonists, cell-based qHTS assay (AID 1963595; active = well fitted inhibition curve with a large enough effect in the signal ratio in the repeat runs, with a control signal flat; the % refers to the signal ratio)
In short: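 Stable D2 receptor HEK293 line, 24 h after seeding. Compound preincubated 10 min, then quinpirole (12 nM) with forskolin analogue NKH477 (200 nM), 30 min, room temperature. Detection by time-resolved FRET of cAMP.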

[18] = biological target: Muscarinic acetylcholine receptor M1 (Homo sapiens) (UniProt P11229); assay: Cholinergic receptor muscarinic 1 (CHRM1) small molecule antagonists, cell-based qHTS assay (AID 1963588); note: nearly all actives have a fitted effect of over 40% in size
In short: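 CHRM1-CHO calcium-flux assay, antagonist mode. Cells were seeded 18 h, dye-loaded 1 h at 37 C and given compound for 5 min at RT, then acetylcholine was added at 50nM. FDSS fluorescence was read 3 min; 15 concentrations, three runs.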

[19] = biological target: Beta-2 adrenergic receptor (Homo sapiens) (UniProt P07550); assay: Adrenergic beta2 receptor (ADRB2) small molecule antagonists, cell-based qHTS assay (AID 1963592); note: series mostly up to about 92 µM; nearly all actives have a fitted effect of over 50% in size
Sequence of Beta-2 adrenergic receptor (Homo sapiens) (P07550 whole entry, looked up): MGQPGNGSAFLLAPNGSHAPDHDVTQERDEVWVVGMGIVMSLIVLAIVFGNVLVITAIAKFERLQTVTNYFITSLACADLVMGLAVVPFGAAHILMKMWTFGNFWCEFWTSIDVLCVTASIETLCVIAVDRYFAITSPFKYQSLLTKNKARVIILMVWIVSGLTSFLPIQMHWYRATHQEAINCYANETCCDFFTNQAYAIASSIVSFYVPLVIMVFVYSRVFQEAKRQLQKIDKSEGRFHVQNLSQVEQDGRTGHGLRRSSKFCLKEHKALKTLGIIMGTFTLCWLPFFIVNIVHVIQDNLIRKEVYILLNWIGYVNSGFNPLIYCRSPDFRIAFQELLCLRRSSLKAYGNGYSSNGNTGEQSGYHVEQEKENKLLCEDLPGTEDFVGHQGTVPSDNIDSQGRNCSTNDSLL
In short: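 Cells (CHO, stable ADRB2 overexpression) incubated 18-20hr at 37C; compounds added from DMSO; agonist mix (1nM isoproterenol, 100uM IBMX, 25uM Ro-20-1724) added; 0.5hr RT; d2-cAMP and anti-cAMP-cryptate added; 1hr RT; 665/615 nm read.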

[20] = biological target: Beta-2 adrenergic receptor (Homo sapiens) (UniProt P07550); assay: Adrenergic beta2 receptor (ADRB2) small molecule agonists, cell-based qHTS assay (AID 1963593);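 note: CHO cells stably overexpressing human ADRB2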
In short: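 CHO cells stably over-expressing ADRB2 were plated overnight at 37C, then dosed with compounds plus a stimulation mix containing 100uM IBMX and 25uM Ro-20-1724 for 0.5hr at room temperature. cAMP was measured by HTRF competition, 1hr.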

| Structure (SMILES) | Potency [1] | Potency [2] | Potency [3] | outcome [4] | outcome [5] | Potency [6] | Potency [7] | Potency [8] | Potency [9] | Potency [10] | Potency [11] | Potency [12] | Potency [13] | Potency [14] | Potency [15] | Potency [16] | Potency [17] | Potency [18] | Potency [19] | Potency [20] |
| --- | --- | --- | --- | --- | --- | --- | --- | --- | --- | --- | --- | --- | --- | --- | --- | --- | --- | --- | --- | --- |
| CCc1cccc(C)c1 | inactive | inactive | inactive | inactive | inactive | inactive | inactive | inactive | inactive | inactive | inactive | inactive | inactive | inactive | inactive | inactive | inactive | – | – | – |
| Cn1c(=O)[nH]c2ncn(C)c2c1=O | inactive | inactive | inactive | inactive | inactive | inactive | inactive | inactive | inactive | inactive | inactive | inactive | inactive | inactive | – | – | inactive | inactive | inactive | – |
| O=C(O)c1cccc(O)c1 | inactive | inactive | inactive | inactive | inactive | inactive | inactive | inactive | inactive | inactive | – | inactive | inactive | inactive | inactive | inactive | – | – | inactive | inactive |
| C[C@H](O)C(=O)Nc1c(I)c(C(=O)NC(CO)CO)c(I)c(C(=O)NC(CO)CO)c1I | inactive | inactive | inactive | inactive | inactive | inactive | inactive | inactive | inactive | inactive | inactive | inactive | – | inactive | inactive | inactive | inactive | – | – | – |
| FC(F)(F)c1ccc(Cl)cc1Cl | inactive | inactive | inactive | inactive | inactive | inactive | inactive | inactive | inactive | inactive | – | inactive | inactive | inactive | inactive | – | inactive | – | – | inactive |
| CCCCCCCCCCCCCCCCCCO | inactive | inactive | inactive | inactive | inactive | inactive | inactive | inactive | inactive | inactive | – | inactive | inactive | inactive | inactive | inactive | inactive | inactive | inactive | inactive |
| O=C(O)c1cn(C2CC2)c2cc(Cl)c(F)cc2c1=O | inactive | 13.3 µM (active) | inactive | inactive | inactive | inactive | inactive | inactive | inactive | inactive | inactive | inactive | inactive | – | – | inactive | inactive | inactive | inactive | – |
| c1cc2c3c(c1)ccc1cccc(c13)C2 | inactive | inactive | inactive | inactive | inactive | inactive | inactive | inactive | inactive | inactive | inactive | inactive | inactive | – | – | inactive | inactive | inactive | inactive | – |
| CCOC(=O)c1ncn2c1CN(C)C(=O)c1cc(F)ccc1-2 | inactive | inactive | inactive | inactive | inactive | inactive | inactive | inactive | inactive | inactive | – | – | – | inactive | inactive | inactive | inactive | – | inactive | inactive |
| C[Si]1(C)O[Si](C)(C)O[Si](C)(C)O1 | inactive | inactive | inactive | inactive | inactive | inactive | inactive | inactive | inactive | inactive | inactive | inactive | inactive | inactive | inactive | inactive | inactive | inactive | inactive | – |
| COC(=O)CCCC(=O)O | inactive | inactive | inactive | inactive | inactive | inactive | inactive | inactive | inactive | inactive | inactive | inactive | inactive | inactive | inactive | inactive | inactive | inactive | inactive | – |
| CCCCCC#CC(=O)OC | inactive | inactive | inactive | inactive | inactive | inactive | inactive | inactive | inactive | inactive | inactive | inactive | inactive | inactive | inactive | inactive | inactive | inactive | inactive | – |
| CC(Oc1cc(Cl)ccc1Cl)C(=O)O (stereo not drawn) | inactive | inactive | inactive | inactive | inactive | inactive | inactive | inactive | inactive | inactive | inactive | inactive | inactive | – | – | inactive | inactive | inactive | inactive | – |
| C=CCCCC | inactive | inactive | inactive | inactive | inactive | inactive | inactive | inactive | inactive | inactive | inactive | inactive | inactive | inactive | inactive | inactive | inactive | inactive | inactive | – |
| O=C1c2cccc(O)c2C(=O)c2c(O)cc(CO)cc21 | inactive | 13.7 µM (active) | inactive | inactive | inactive | inactive | inactive | inactive | inactive | inactive | inactive | inactive | inactive | – | inactive | inactive | inactive | inactive | inactive | – |
